# Measured values: PubChem BioAssay AID1159580 (chemical genetic matrix, 2015)
# Out of some 5,500 compounds screened, about 2,000 (36%) were called active. Roughly 18% stayed inconclusive and do not appear here. Some of the results follow. A number with no mark means an inactive call. No stated cut-off is given here; in the data, active means normalized growth mostly below about 0.91 (no sharp cut-off); inconclusive means no clear call, values can overlap the other calls; inactive means mostly above about 0.92.
# Test: chemical genetic growth profiling, strain panel (AID 1159580);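 further: tested at 20 µM; growth read once vehicle control cultures reached saturation at 30 °C; 1 = growth at the plate median or of vehicle wells; lower values mean less growth of the strain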
# Conditions: growth OD
compound,measurement,setting,value
COc1ccc(C[C@H]2NC[C@H](O)[C@H]2OC(C)=O)cc1,normalized growth,"S. cerevisiae deletion strains, locus YKL009W, strain mrt4, hits give low values",0.966
same,normalized growth,"S. cerevisiae deletion strains, locus YKL068W, hits give low values",0.998
same,normalized growth,"S. cerevisiae deletion strains, locus YKL085W, strain MDH1 (second series), hits give low values",1.01
same,normalized growth,"S. cerevisiae deletion strains, locus YKL085W, strain MDH1, hits give low values",1.01
same,normalized growth,"S. cerevisiae deletion strains, locus YKL160W, strain elf1, hits give low values",0.776 (active)
same,normalized growth,"S. cerevisiae deletion strains, locus YKL190W, strain CNB1, hits give low values",0.206 (active)
same,normalized growth,"S. cerevisiae deletion strains, locus YKR001C, strain vps1, hits give low values",0.367 (active)
same,normalized growth,"S. cerevisiae deletion strains, locus YKR026C, strain gcn3, hits give low values",0.985
same,normalized growth,"S. cerevisiae deletion strains, locus YKR091W, strain srl3, hits give low values",1
same,normalized growth,"S. cerevisiae deletion strains, locus YLL001W, strain dnm1, hits give low values",0.884 (active)
same,normalized growth,"S. cerevisiae deletion strains, locus YLL026W, hits give low values",0.807 (active)
same,normalized growth,"S. cerevisiae deletion strains, locus YLL041C, strain sdh2, hits give low values",0.986
same,normalized growth,"S. cerevisiae deletion strains, locus YLR027C, strain aat2, hits give low values",0.659 (active)
same,normalized growth,"S. cerevisiae deletion strains, locus YLR039C, strain RIC1, hits give low values",0.567 (active)
same,normalized growth,"S. cerevisiae deletion strains, locus YLR058C, strain SHM2, hits give low values",0.61 (active)
same,normalized growth,"S. cerevisiae deletion strains, locus YLR102C, strain apc9, hits give low values",1.01
same,normalized growth,"S. cerevisiae deletion strains, locus YLR113W, strain HOG1, hits give low values",0.977
same,normalized growth,"S. cerevisiae deletion strains, locus YLR221C, strain rsa3, hits give low values",0.853 (active)
same,normalized growth,"S. cerevisiae deletion strains, locus YLR258W, strain gsy2, hits give low values",0.734 (active)
same,normalized growth,"S. cerevisiae deletion strains, locus YLR262C, strain YPT6 (second series), hits give low values",0.769 (active)
same,normalized growth,"S. cerevisiae deletion strains, locus YLR262C, strain YPT6, hits give low values",0.386 (active)
same,normalized growth,"S. cerevisiae deletion strains, locus YLR268W, strain sec22, hits give low values",0.854 (active)
same,normalized growth,"S. cerevisiae deletion strains, locus YLR320W, strain mms22, hits give low values",0.957
same,normalized growth,"S. cerevisiae deletion strains, locus YLR330W, strain CHS5, hits give low values",0.87 (active)
same,normalized growth,"S. cerevisiae deletion strains, locus YLR342W, strain FKS1 (second series), hits give low values",0.126 (active)
same,normalized growth,"S. cerevisiae deletion strains, locus YLR342W, strain FKS1, hits give low values",0.412 (active)
same,normalized growth,"S. cerevisiae deletion strains, locus YLR357W, strain rsc2, hits give low values",0.826 (active)
same,normalized growth,"S. cerevisiae deletion strains, locus YLR370C, strain arc18, hits give low values",0.877 (active)
same,normalized growth,"S. cerevisiae deletion strains, locus YLR371W, strain rom2, hits give low values",0.728 (active)
same,normalized growth,"S. cerevisiae deletion strains, locus YLR384C, strain iki3, hits give low values",1
same,normalized growth,"S. cerevisiae deletion strains, locus YLR418C, strain cdc73, hits give low values",0.28 (active)
same,normalized growth,"S. cerevisiae deletion strains, locus YML016C, strain PPZ1, hits give low values",0.625 (active)
same,normalized growth,"S. cerevisiae deletion strains, locus YML032C, strain rad52, hits give low values",0.868 (active)
same,normalized growth,"S. cerevisiae deletion strains, locus YML120C, strain ndi1, hits give low values",0.98
same,normalized growth,"S. cerevisiae deletion strains, locus YML124C, strain tub3, hits give low values",0.988
same,normalized growth,"S. cerevisiae deletion strains, locus YMR058W, strain fet3, hits give low values",0.891 (active)
same,normalized growth,"S. cerevisiae deletion strains, locus YMR078C, strain ctf18, hits give low values",1.02
same,normalized growth,"S. cerevisiae deletion strains, locus YMR125W, strain sto1, hits give low values",0.862 (active)
same,normalized growth,"S. cerevisiae deletion strains, locus YMR129W, hits give low values",0.961
same,normalized growth,"S. cerevisiae deletion strains, locus YMR205C, strain PFK2, hits give low values",0.692 (active)
same,normalized growth,"S. cerevisiae deletion strains, locus YMR223W, strain ubp8, hits give low values",0.723 (active)
same,normalized growth,"S. cerevisiae deletion strains, locus YMR231W, strain pep5, hits give low values",0.752 (active)
same,normalized growth,"S. cerevisiae deletion strains, locus YMR263W, strain SAP30, hits give low values",0.852 (active)
same,normalized growth,"S. cerevisiae deletion strains, locus YMR307W, strain GAS1, hits give low values",0.237 (active)
same,normalized growth,"S. cerevisiae deletion strains, locus YNL067W, strain RPL9B, hits give low values",0.663 (active)
same,normalized growth,"S. cerevisiae deletion strains, locus YNL071W, strain lat1, hits give low values",0.975
same,normalized growth,"S. cerevisiae deletion strains, locus YNL128W, strain TEP1, hits give low values",0.353 (active)
same,normalized growth,"S. cerevisiae deletion strains, locus YNL153C, strain GIM3, hits give low values",0.62 (active)
same,normalized growth,"S. cerevisiae deletion strains, locus YNL183C, strain NPR1, hits give low values",0.97
same,normalized growth,"S. cerevisiae deletion strains, locus YNL209W, strain ssb2, hits give low values",0.74 (active)
same,normalized growth,"S. cerevisiae deletion strains, locus YNL233W, strain BNI4, hits give low values",0.582 (active)
same,normalized growth,"S. cerevisiae deletion strains, locus YNL248C, strain rpa49, hits give low values",0.745 (active)
same,normalized growth,"S. cerevisiae deletion strains, locus YNL250W, strain rad50, hits give low values",0.986
same,normalized growth,"S. cerevisiae deletion strains, locus YNL271C, strain bni1, hits give low values",0.995
same,normalized growth,"S. cerevisiae deletion strains, locus YNL298W, strain CLA4, hits give low values",0.98
same,normalized growth,"S. cerevisiae deletion strains, locus YNL307C, strain MCK1, hits give low values",0.496 (active)
same,normalized growth,"S. cerevisiae deletion strains, locus YNL322C, strain KRE1 (second series), hits give low values",1.01
same,normalized growth,"S. cerevisiae deletion strains, locus YNL322C, strain KRE1, hits give low values",0.0901 (active)
same,normalized growth,"S. cerevisiae deletion strains, locus YNR049C, strain mso1, hits give low values",1
same,normalized growth,"S. cerevisiae deletion strains, locus YNR052C, strain pop2, hits give low values",0.448 (active)
same,normalized growth,"S. cerevisiae deletion strains, locus YOL006C, strain TOP1, hits give low values",0.0919 (active)
same,normalized growth,"S. cerevisiae deletion strains, locus YOL012C, strain htz1",2.18 [resistant] (active)
same,normalized growth,"S. cerevisiae deletion strains, locus YOL147C, strain pex11, hits give low values",0.884 (active)
same,normalized growth,"S. cerevisiae deletion strains, locus YOR001W, strain rrp6, hits give low values",0.891 (active)
same,normalized growth,"S. cerevisiae deletion strains, locus YOR061W, strain CKA2, hits give low values",0.624 (active)
same,normalized growth,"S. cerevisiae deletion strains, locus YOR069W, strain VPS5, hits give low values",0.973
same,normalized growth,"S. cerevisiae deletion strains, locus YOR070C, strain gyp1, hits give low values",0.775 (active)
same,normalized growth,"S. cerevisiae deletion strains, locus YOR080W, strain dia2, hits give low values",0.952
same,normalized growth,"S. cerevisiae deletion strains, locus YOR083W, strain WHI5, hits give low values",0.657 (active)
same,normalized growth,"S. cerevisiae deletion strains, locus YOR106W, strain vam3, hits give low values",0.345 (active)
same,normalized growth,"S. cerevisiae deletion strains, locus YOR136W, strain idh2, hits give low values",0.914 (active)
same,normalized growth,"S. cerevisiae deletion strains, locus YOR144C, strain elg1, hits give low values",1.01
same,normalized growth,"S. cerevisiae deletion strains, locus YOR184W, strain ser1, hits give low values",0.463 (active)
same,normalized growth,"S. cerevisiae deletion strains, locus YOR231W, strain MKK1, hits give low values",0.954
same,normalized growth,"S. cerevisiae deletion strains, locus YOR265W, strain rbl2, hits give low values",0.851 (active)
same,normalized growth,"S. cerevisiae deletion strains, locus YOR270C, strain vph1, hits give low values",0.354 (active)
same,normalized growth,"S. cerevisiae deletion strains, locus YOR290C, strain snf2, hits give low values",0.763 (active)
same,normalized growth,"S. cerevisiae deletion strains, locus YOR316C, strain cot1, hits give low values",0.993
same,normalized growth,"S. cerevisiae deletion strains, locus YPL051W, strain arl3, hits give low values",0.738 (active)
same,normalized growth,"S. cerevisiae deletion strains, locus YPL055C, strain LGE1, hits give low values",0.0822 (active)
same,normalized growth,"S. cerevisiae deletion strains, locus YPL078C, strain atp4, hits give low values",0.919
same,normalized growth,"S. cerevisiae deletion strains, locus YPL106C, strain sse1, hits give low values",0.873
same,normalized growth,"S. cerevisiae deletion strains, locus YPL240C, strain hsp82, hits give low values",0.942
same,normalized growth,"S. cerevisiae deletion strains, locus YPL241C, strain CIN2, hits give low values",0.652 (active)
same,normalized growth,"S. cerevisiae deletion strains, locus YPL256C, strain CLN2, hits give low values",0.947
same,normalized growth,"S. cerevisiae deletion strains, locus YPR119W, strain clb2, hits give low values",1.07
same,normalized growth,"S. cerevisiae deletion strains, locus YPR141C, strain kar3, hits give low values",0.986
same,normalized growth,"S. cerevisiae deletion strains, locus YPR163C, strain tif3, hits give low values",0.718 (active)
same,normalized growth,"S. cerevisiae deletion strains, locus YPR167C, strain met16, hits give low values",0.807 (active)
same,normalized growth,"S. cerevisiae deletion strains, strain wtn01, hits give low values",0.301 (active)
same,normalized growth,"S. cerevisiae strains, strain wild type, hits give low values",0.117 (active)
